Reference: PubChem BioAssay AID602447 (National Center for Advancing Translational Sciences (NCATS), 2012)
Results filed as inconclusive are left out. Calls of active or inactive are those of the source. How the calls were made is not given here.

The molecules below were run against Beta-2 adrenergic receptor (Homo sapiens) (UniProt P07550) (assay: qHTS for antagonists of the Thyroid Stimulation Hormone Receptor: Hit Validation with Beta-2 Adrenergic Receptor). Conditions: B2AR-expressing cells, cAMP HTRF, antagonist counterscreen; stronger effect = higher value.
Source text: The thyroid-stimulating hormone receptor (TSHR) is a member of the 7 trans-membrane-spanning receptor (7TMR) family of cell surface receptors. TSHR-mediated hyperthyroidism is important in thyroid pathology. The development of small molecule antagonists of TSHR may lead to therapeutic approaches for TSHR-mediated hyperthyroidism caused by constitutively activating mutations or stimulating auto-antibodies associated with Graves' disease. Graves' disease is the leading cause of hyperthyroidism and is caused by autoantibodies that stimulate TSHR (TsAbs) causing thyroid growth and unregulated overproduction of thyroid hormones and existing treatments have liabilities (agranulocytosis). In addition, TSHRs are known to be expressed in multiple extrathyroidal tissues including bone, brain, kidney, testis, fat and cells of the immune system but the role of the TSHR in these tissues is not clear. Therefore, TSHR antagonists/inverse agonists could be used as probes of extrathyroidal TSHR function. Finally, TSHR inverse agonists, which are a subclass of antagonists that inhibit agonist-independent (or basal or constitutive) TSHR signaling, could be used to inhibit TSH-independent signaling in patients with recurrent or metastatic thyroid cancer who are receiving thyroid hormone to suppress TSH. In collaboration between scientist from the NCGC and the NIDDK, a miniaturized HTRF high-throughput screen was developed. It's a cell based assay, where an anti cAMP antibody contains a fluorescent cryptate tag (excitation 337 nm; emission 620 nm) and the acceptor is cAMP-d2 (excitation 620 nm; emission 665 nm). When antibody and cAMP-d2 interact and are excited by a 337 nm light, a FRET occurs resulting in emission at 665 nm. The assay is competition between cAMP-d2 and cAMP (from the cell lysate). The homogeneous protocol allows for one step dispense after stimulation that is automation friendly. This is a hit validation assay in a counterscreen using beta-2 adrenergic receptor, a closely related hormone receptor NIH Chemical Genomics Center [NCGC] NIH Molecular Libraries Probe Centers Network [MLPCN] Grant: MH090855 Assay Provider: Marvin Gershengorn, NIDDK
An anti cAMP antibody contains a fluorescent cryptate tag (excitation 337 nm; emission 620 nm) and the acceptor is cAMP-d2 (excitation 620 nm; emission 665 nm). When antibody and cAMP-d2 interact and are excited by a 337 nm light, a FRET occurs resulting in emission at 665 nm. The assay is competition between cAMP-d2 and cAMP (from the cell lysate). The homogeneous protocol allows for one step dispense after stimulation that is automation friendly.

Beta-2 adrenergic receptor (Homo sapiens), sequence (P07550 whole entry, looked up): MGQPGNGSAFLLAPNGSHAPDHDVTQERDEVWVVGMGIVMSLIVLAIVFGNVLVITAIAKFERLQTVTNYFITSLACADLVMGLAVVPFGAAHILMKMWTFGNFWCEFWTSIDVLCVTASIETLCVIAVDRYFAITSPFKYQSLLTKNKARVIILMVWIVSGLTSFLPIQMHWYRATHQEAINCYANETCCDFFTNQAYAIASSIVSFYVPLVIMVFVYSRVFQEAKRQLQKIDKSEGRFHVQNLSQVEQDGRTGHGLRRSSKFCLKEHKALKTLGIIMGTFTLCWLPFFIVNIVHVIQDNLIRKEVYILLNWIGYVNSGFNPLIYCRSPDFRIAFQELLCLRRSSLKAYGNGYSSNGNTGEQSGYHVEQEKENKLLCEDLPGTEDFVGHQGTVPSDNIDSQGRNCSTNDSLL

| Structure (SMILES) | max inhibition |
| --- | --- |
| Cc1ccc(-n2[nH]c(C)c(/C=N/Nc3ccc([N+](=O)[O-])cc3[N+](=O)[O-])c2=O)cc1C | 88.7% (active) |
| CC(=O)Oc1c(C)cc(Cl)cc1C(=O)Nc1ccc([N+](=O)[O-])cc1Cl | 82.9% (active) |
| O=C(Nc1nc(-c2ccccc2)cs1)c1ccccc1NS(=O)(=O)c1ccc(F)cc1 | 96% (active) |
| O=C(COc1cccc2ccccc12)Nc1ccc(Cl)cc1C(=O)O | 85.8% (active) |
| O=C1NC(=S)S/C1=C\c1ccc(SCc2ccccc2)o1 | 92.6% (active) |
| COc1ccc(OCC(=O)NC(=S)Nc2ccc(N3CCOCC3)c(Cl)c2)cc1 | 89.7% (active) |
| CCSC1=NSC2=NC(=O)/C(=C\c3coc4ccccc4c3=O)C(=N)N12 | 96.6% (active) |
| O=c1cc(C(F)(F)F)[nH]c2c(C(F)(F)F)cccc12 | 88.6% (active) |
| Oc1c(Cl)cc(Cl)c(Cl)c1Cc1c(O)c(Cl)cc(Cl)c1Cl | 96.4% (active) |
| COc1ccc(-c2csc(/C(C#N)=C\c3ccc(O)c([N+](=O)[O-])c3)n2)cc1OC | 94.4% (active) |
| CCn1nc([N+](=O)[O-])c(C(C#N)c2nc3cc(C(F)(F)F)ccc3s2)c(Cl)c1=O (centres undefined) | 94.3% (active) |
| O=C1/C(=C\c2cc([N+](=O)[O-])ccc2O)SC(=S)N1Cc1ccc(Cl)cc1 | 90.7% (active) |
| O=S(=O)(Nc1cc(Cl)ccc1-n1cncn1)c1cc(Br)ccc1Br | 72.6% (active) |
| O=C(Nc1ccc(Oc2ccc(Cl)cc2)c(Cl)c1)c1cc(I)cc(I)c1O | 91.3% (active) |
